Test results published in PubChem BioAssay (Tox21).
Inconclusive results are not listed. A call without a number means that no potency is given here. Values without a mark were called inactive. The source made the active and inactive calls. Unless noted, calls come from the whole dose curve.

tested on: not listed separately; assay: p53 small molecule agonists, cell-based qHTS assay (AID 1963582; active = well fitted activation curve with a large enough effect in the signal ratio in the repeat runs, not every such curve was filed as active; the % refers to the signal ratio); settings: HCT-116 p53RE-bla reporter, beta-lactamase FRET ratio, 16 h; series mostly up to 66 µM
In short: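 In this cell-based concentration-response screen, a p53 response element drives beta-lactamase; cells received DMSO-borne compounds after 5 h culture and were incubated a further 16 h before FRET substrate development.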

Structure (SMILES)	Potency
C[N+](C)(C)CC(O)CCl (stereo unspecified)	inactive
CCC(C)NC(N)=O (stereo unspecified)	inactive
COCc1ccc(COC)cc1	inactive
CCCCNc1ccccc1	inactive
N#Cc1ccc(C2CCCc3cncn32)cc1 (stereo unspecified)	inactive
O=C1CCC(=O)O1	inactive
CS(=O)(=O)O	inactive
CNCCS(=O)(=O)O	inactive
NC(=Nc1ccccc1)Nc1ccccc1	inactive
CCOC(=O)c1c(C)n(C)c2ccc(O)cc12	inactive
CCCCCCCCCCCCCCCCCCOCC(O)CO (stereo unspecified)	inactive

molecular target: 5-hydroxytryptamine receptor 2A (Homo sapiens) (UniProt P28223); assay: 5-hydroxytryptamine receptor 2A (HTR2A) small molecule antagonists, cell-based qHTS assay (AID 1963586); settings: HTR2A-CHO cells, DOI-induced calcium flux, fluorescence; series mostly up to 61.5 µM; note: nearly all actives have a fitted effect of over 45% in size; note: potency is the fitted concentration of half-maximal effect
In short: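 Antagonist-mode intracellular calcium assay: DOI (4 nM) added after 5 min compound pre-incubation at room temperature to dye-loaded HTR2A-CHO cells. Fluorescence followed for 3 min, sampled every second.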

5-hydroxytryptamine receptor 2A (Homo sapiens), sequence (P28223 whole entry, looked up): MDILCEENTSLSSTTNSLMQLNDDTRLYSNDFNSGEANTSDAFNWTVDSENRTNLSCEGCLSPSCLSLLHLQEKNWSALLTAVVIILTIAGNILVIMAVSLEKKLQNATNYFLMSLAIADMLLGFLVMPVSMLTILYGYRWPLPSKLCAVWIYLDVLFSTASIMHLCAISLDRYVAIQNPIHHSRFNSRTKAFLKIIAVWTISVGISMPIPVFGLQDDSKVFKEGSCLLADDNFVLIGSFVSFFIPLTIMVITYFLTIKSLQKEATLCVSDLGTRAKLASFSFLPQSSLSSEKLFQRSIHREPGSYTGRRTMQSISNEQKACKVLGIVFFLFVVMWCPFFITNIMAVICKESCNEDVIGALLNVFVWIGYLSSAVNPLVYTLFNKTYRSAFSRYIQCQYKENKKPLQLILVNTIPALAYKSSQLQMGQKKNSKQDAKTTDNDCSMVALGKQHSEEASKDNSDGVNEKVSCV

Structure (SMILES)	Potency	activity, negative = inhibition
S=C(NC1CCCCC1)NC1CCCCC1	inactive	
O=c1cc(-c2ccccc2)oc2ccccc12	inactive	
CC(C)(N=C=O)c1cccc(C(C)(C)N=C=O)c1	inactive	
Nc1cccc(N)n1	inactive	
O=S(=O)(Oc1ccc(Cl)cc1Cl)c1ccccc1	inactive	
C[N+](C)(C)CC(O)CCl (stereo unspecified)	inactive	
Cn1sccc1=O	inactive	
NCCNCCNCCNCCN	inactive	
COc1ccc(N)c(C)c1	inactive	
O=C(O)c1ccc(C(=O)O)c(C(=O)O)c1	inactive	
CCCCCCCCCCCC(=O)N(C)CC(=O)O	inactive	
CCC(C)NC(N)=O (stereo unspecified)	inactive	
CC(=O)OC1CC(C)OC(C)O1 (stereo unspecified)	inactive	
CC(C)CC(C)O (stereo unspecified)	inactive	
COCc1ccc(COC)cc1	inactive	
CCCCC(CC)COC(C)=O (stereo unspecified)	inactive	
O=C1CCCCC1	inactive	
CCC(C)c1ccccc1O (stereo unspecified)	inactive	

Structure (SMILES)	Potency	activity, negative = inhibition
Cc1cccc(C)c1[N+](=O)[O-]	inactive	
N#Cc1ccc(C2CCCc3cncn32)cc1 (stereo unspecified)	inactive	
CC(=O)OC/C=C(\C)CC/C=C(\C)CCC=C(C)C	inactive	
O=C1CCC(=O)O1	inactive	
CS(=O)(=O)c1ccc(Cl)cc1	inactive	
Cc1cccnc1	inactive	
CNCCS(=O)(=O)O	inactive	
O=C(O)c1ccccc1C(c1ccc(O)cc1)c1ccc(O)cc1	inactive	
CN1Cc2c(N)cccc2C(c2ccccc2)C1 (stereo unspecified)	14.9 µM (active)	
C[n+]1ccn(CCO)c1	inactive	
CCOC(=O)c1c(C)n(C)c2ccc(O)cc12	inactive	
CC1=CC[C@@H]2C[C@H]1C2(C)C		6.44% [at 12.7 µM]
c1ccc2c(c1)-c1cccc3c1c-2cc1ccccc13	inactive	
C=CC(=O)NCOCCCC	inactive	
O=[N+]([O-])c1ccc2nc[nH]c2c1	inactive	
CCCCCCCO	inactive	
CCCCCCCCCCCCCCCCCCOCC(O)CO (stereo unspecified)	inactive	
